# Reference: the supplement of paper PMC12350171
# Where a name gives a salt, the structure may show the parent alone.
# Test system: Haemophilus parainfluenzae
# Test: growth AUC normalised to DMSO control (fraction of control); higher = less growth inhibition, active = hit call of the paper
# Details: 20 µM;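 active = AUC significantly below DMSO controls by Student t-fit with adjusted P under 0.01; inactive = not significantly reduced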
# Method in brief: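 Pathogens passaged twice anaerobically were inoculated at a starting OD578 of 0.01 into pre-reduced mGAM plates with drug at 20 μM and 1% DMSO, sealed with breathable membranes. Haemophilus parainfluenzae medium was supplemented with hemin and NAD. OD578 was read hourly for 24 h, with three biological replicates. Growth-curve AUC was computed by the trapezoidal rule up to the exponential-to-stationary transition and normalised to DMSO controls on the same plate.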
row,SMILES,growth AUC normalised to DMSO control
1,CC(=O)N(CC(O)CN(C(C)=O)c1c(I)c(C(=O)NCC(O)CO)c(I)c(C(=O)NCC(O)CO)c1I)c1c(I)c(C(=O)NCC(O)CO)c(I)c(C(=O)NCC(O)CO)c1I (stereo unspecified) [Iodixanol],0.976 (inactive)
2,Cc1nnc(NS(=O)(=O)c2ccc(N)cc2)s1 [Sulfamethizole],0.903 (inactive)
3,Nc1ccc(C(=O)O)c(O)c1 [Aminosalicylic acid],1.09 (inactive)
4,C[C@]12C=CC(=O)C=C1CC[C@H]1[C@@H]3C[C@@H](O)[C@](O)(C(=O)CO)[C@@]3(C)C[C@H](O)[C@@]12F [Triamcinolone],1.01 (inactive)
5,CCc1c2c(nc3ccc(OC(=O)N4CCC(N5CCCCC5)CC4)cc13)-c1cc3c(c(=O)n1C2)COC(=O)[C@]3(O)CC [Irinotecan hydrochloride trihydrate],1 (inactive)
6,CC1(C)S[C@@H]2[C@H](NC(=O)[C@H](NC(=O)N3CCNC3=O)c3ccccc3)C(=O)N2[C@H]1C(=O)O [Azlocillin sodium salt],0.0396 (active)
7,Nc1nc(=O)[nH]cc1F [Flucytosine],0.95 (inactive)
8,CC(C)NCC(O)COc1cccc2[nH]ccc12 (stereo unspecified) [Pindolol],1.05 (inactive)
9,CCOC(=O)[C@H](CCc1ccccc1)N[C@@H](C)C(=O)N1CCC[C@H]1C(=O)O [Enalapril maleate],1.03 (inactive)
10,Nc1nc(Cl)nc2c1ncn2[C@H]1C[C@H](O)[C@@H](CO)O1 [Cladribine],1.01 (inactive)
11,Clc1ccc(Cn2c(CN3CCCC3)nc3ccccc32)cc1 [Clemizole hydrochloride],0.982 (inactive)
12,CCCCC1C(=O)N(c2ccccc2)N(c2ccc(O)cc2)C1=O (stereo unspecified) [Oxyphenbutazone],1.08 (inactive)
13,C[C@@](Cc1ccc(O)c(O)c1)(NN)C(=O)O [Carbidopa],0.996 (inactive)
14,CCCCNC(=O)NS(=O)(=O)c1ccc(C)cc1 [Tolbutamide],0.99 (inactive)
15,CC1Cc2ccccc2N1NC(=O)c1ccc(Cl)c(S(N)(=O)=O)c1 (stereo unspecified) [Indapamide],1.03 (inactive)
16,C=CC(N)CCC(=O)O (stereo unspecified) [Vigabatrin hydrochloride],1.02 (inactive)

row,SMILES,growth AUC normalised to DMSO control
1,CCCc1nn(C)c2c(=O)[nH]c(-c3cc(S(=O)(=O)N4CCN(C)CC4)ccc3OCC)nc12 [Sildenafil],1.1 (inactive)
2,O=C(CCCCCCC(=O)Nc1ccccc1)NO [Vorinostat],1.07 (inactive)
3,CN1CCCN=C1/C=C/c1cccs1 [Pyrantel tartrate],0.978 (inactive)
4,C#Cc1cccc(Nc2ncnc3cc(OCCOC)c(OCCOC)cc23)c1 [Erlotinib],1.04 (inactive)
5,CC(C(=O)O)c1ccc2c(c1)Cc1cccnc1O2 (stereo unspecified) [Pranoprofen],0.985 (inactive)
6,O=C1Cc2cc(CCN3CCN(c4nsc5ccccc45)CC3)c(Cl)cc2N1 [Ziprasidone  hydrochloride monohydrate],1.03 (inactive)
7,CCC1(C)CC(=O)NC1=O (stereo unspecified) [Ethosuximide],1.06 (inactive)
8,Cc1cc(C2CCCCC2)n(O)c(=O)c1 [Ciclopirox ethanolamine],0.905 (inactive)
9,Nc1ncnc2c1ncn2[C@@H]1O[C@H](CO)[C@@H](O)[C@@H]1O [Vidarabine],0.96 (inactive)
10,CC(C)(C)NC(=O)[C@H]1CC[C@H]2[C@@H]3CC[C@H]4NC(=O)C=C[C@]4(C)[C@H]3CC[C@]12C [Finasteride],1.06 (inactive)
11,NC(=O)N/N=C/c1ccc([N+](=O)[O-])o1 [Nitrofural],0.465 (active)
12,COc1ccc(C2CNC(=O)C2)cc1OC1CCCC1 (stereo unspecified) [Rolipram],0.952 (inactive)
13,CCCNC(C)C(=O)Nc1c(C)csc1C(=O)OC (stereo unspecified) [Articaine hydrochloride],1.01 (inactive)
14,CCOC(=O)[C@@](C)(N)Cc1ccc(O)c(O)c1 [Methyldopate hydrochloride],0.995 (inactive)
15,CN[C@H](CC(C)C)C(=O)N[C@H]1C(=O)N[C@@H](CC(N)=O)C(=O)N[C@H]2C(=O)N[C@H]3C(=O)N[C@H](C(=O)N[C@H](C(=O)O)c4cc(O)cc(O)c4-c4cc3ccc4O)[C@H](O)c3ccc(c(Cl)c3)Oc3cc2cc(c3O[C@@H]2O[C@H](CO)[C@@H](O)[C@H](O)[C@H]2O[C@H]2C[C@](C)(N)[C@H](O)[C@H](C)O2)Oc2ccc(cc2Cl)[C@H]1O [Vancomycin hydrochloride],1.01 (inactive)
